Measured values published in PubChem BioAssay (NCATS).
Values joined by “and” are separate entries in the source; they are usually repeats but may differ in a detail not shown here. Equal entries are not always repeated. For part of these data: Potency and affinity values are given separately. A structure can be active in one record and inactive in another. Active and inactive are the calls of the source. How the calls were made is not given here.

How the values were obtained:
[1] = Ebola virus entry assay, blue channel fluorescence
[2] = Ebola virus entry assay, ratio channel
[3] = Ebola virus entry assay, green channel fluorescence
[4] = Ebola virus entry assay, reporter ratio channel; AC50: Channel type: primary unless noted; outcome: Channel type: primary unless noted
[5] = Ebola virus entry assay, blue channel (ratio component)

Measured: AC50

Nc1ccncc1
inactive: all assays above

O=C(O)c1ccc2[nH]cc(CCCCN3CC=C(c4ccccc4)CC3)c2c1
inactive: all assays above

CC(C)Oc1ccc2c(=O)c(-c3ccccc3)coc2c1
inactive: all assays above

CNCC(O)c1ccc(O)cc1 (stereo not drawn)
inactive: all assays above

CCCc1nc2c(C)cc(-c3nc4ccccc4n3C)cc2n1Cc1ccc(-c2ccccc2C(=O)O)cc1
inactive: all assays above

CC1NCCOC1c1ccccc1 (stereo not drawn)
inactive: all assays above

C[C@H]1O[C@@H](O[C@H]2[C@@H](O)C[C@H](O[C@H]3[C@@H](O)C[C@H](O[C@H]4CC[C@@]5(C)[C@H](CC[C@@H]6[C@@H]5CC[C@]5(C)[C@@H](C7=CC(=O)OC7)CC[C@]65O)C4)O[C@@H]3C)O[C@@H]2C)C[C@H](O)[C@@H]1O
active: [1] 1.41 µM | [2] 0.708 µM | [4] 0.708 µM

C[C@]12CCC(=O)C(O)=C1CC[C@@H]1[C@@H]2CC[C@]2(C)C(=O)CC[C@@H]12
inactive: all assays above

CC(C)(C)NCC(O)c1cc(Cl)c(N)c(Cl)c1 (stereo not drawn)
inactive: all assays above

OCCOc1ccccc1
inactive: all assays above

CC(=O)SC[C@@H](C)C(=O)N1CCC[C@H]1C(=O)N[C@@H](Cc1ccccc1)C(=O)O
inactive: all assays above

FC(F)(F)c1cccc(C2=CCN(CCc3ccc4ccccc4c3)CC2)c1
inactive: all assays above

CC(C)(N)Cc1ccc(Cl)cc1
inactive: all assays above

NN=C(N)N
inactive: all assays above

Cc1cccc(C)c1NC1=NCCCS1
inactive: all assays above

Cc1ncc(CNC(=O)N(CCCl)N=O)c(N)n1
inactive: all assays above

CC[N+]1(C)CCCC(OC(=O)C(O)(c2ccccc2)c2ccccc2)C1 (stereo not drawn)
inactive: all assays above

COc1ccc2c(c1OC)CN1CCc3cc4c(cc3C1C2)OCO4 (stereo not drawn)
inactive: all assays above

CCCCC(CC)CN=C(N)NC(N)=NCCCCCCN=C(N)NC(N)=NCC(CC)CCCC (stereo not drawn)
inactive: [2] | [4]
active: [1] 11.2 µM

C=CCN1CC[C@]23c4c5ccc(O)c4O[C@H]2C(=O)CC[C@@]3(O)[C@H]1C5
inactive: all assays above

CC[N+](CC)(CC)CC
inactive: all assays above

COC[C@@H](NC(C)=O)C(=O)NCc1ccccc1
inactive: all assays above

CCOP(=S)(OCC)Oc1cc(C)nc(C(C)C)n1
inactive: all assays above

Clc1cccc(N2CCNCC2)c1
inactive: all assays above

CC(C)(C)CC(C)(C)c1ccc(O)cc1
active: [1] 20 µM | [2] 17.8 µM and 15.8 µM | [4] 17.8 µM and 15.8 µM

C#CCOC(C(=O)OCCN(C)C)(c1ccccc1)c1ccccc1
active: [1] 12.6 µM | [2] 14.1 µM | [4] 14.1 µM

Oc1ccc(Cl)cc1Cc1ccccc1
active: [1] 20 µM | [2] 10 µM and 14.1 µM | [4] 10 µM and 14.1 µM

COc1cccc2c1C(=O)c1c(O)c3c(c(O)c1C2=O)C[C@@](O)(C(=O)CO)C[C@@H]3O[C@H]1C[C@H](N)[C@H](O)[C@H](C)O1
active: [1] 15.8 µM | [2] 14.1 µM | [4] 14.1 µM

c1ccc2c(c1)Nc1ccccc1S2
inactive: [1] | [2] | [4]

Oc1cc(Cl)ccc1Oc1ccc(Cl)cc1Cl
active: [1] 15.8 µM | [2] 7.08 µM and 14.1 µM | [4] 7.08 µM and 14.1 µM

CCCN1CCC[C@@H]2Cc3nc(N)ncc3C[C@H]21
inactive: [2]
active: [1] 39.8 µM | [4] 39.8 µM

CN1CC[C@H](c2c(O)cc(O)c3c(=O)cc(-c4ccccc4Cl)oc23)[C@H](O)C1
not listed: [3]
inactive: all other assays above

OC1(c2ccc(Cl)c(C(F)(F)F)c2)CCN(CCCC(c2ccc(F)cc2)c2ccc(F)cc2)CC1
active: [1] 5.01 µM | [2] 2.82 µM | [4] 2.82 µM

CN1C[C@H](CNC(=O)OCc2ccccc2)C[C@@H]2c3cccc4c3c(cn4C)C[C@H]21
active: [1] 6.31 µM | [2] 3.98 µM | [4] 3.98 µM

COc1cc([C@@H]2c3cc4c(cc3[C@H](O)[C@H]3COC(=O)[C@H]23)OCO4)cc(OC)c1OC
active: [1] 11.2 µM | [2] 5.01 µM | [4] 5.01 µM

COC(=O)Nc1nc2ccc(C(=O)c3cccs3)cc2[nH]1
active: [1] 0.708 µM | [2] 0.708 µM | [4] 0.708 µM
inactive: [4] inactive [Channel type: confirmation]

COc1ccc(C(=O)c2c(C)n(CCN3CCOCC3)c3ccccc23)cc1
active: [1] 39.8 µM | [4] 35.5 µM
inactive: [2]

CC(CCc1ccccc1)NC(C)C(O)c1ccc(O)cc1 (stereo not drawn)
active: [1] 35.5 µM | [2] 35.5 µM | [4] 35.5 µM

CC1=C(/C=C/C(C)=C/C=C/C(C)=C/C(=O)Nc2ccc(O)cc2)C(C)(C)CCC1
inactive: [2]
active: [1] 39.8 µM | [4] 39.8 µM

O=c1c(O)c(-c2ccc(O)c(O)c2)oc2cc(O)cc(O)c12
inactive: [1] | [3] | [5]

CC1(CN2CCC(n3c(=O)[nH]c4ccccc43)CC2)OCc2ccccc2-n2cccc21 (stereo not drawn)
active: [1] 20 µM | [2] 15.8 µM | [4] 15.8 µM

C=C(C)[C@H]1Cc2c(ccc3c2O[C@@H]2COc4cc(OC)c(OC)cc4[C@@H]2C3=O)O1
active: [1] 10 µM | [2] 8.91 µM | [4] 8.91 µM

CN1C(=S)CN=C(c2ccccc2)c2cc(Cl)ccc21
not listed: [3]
inactive: all other assays above

CCCCCCCCCCCCCC[N+](C)(C)Cc1ccccc1
active: [1] 39.8 µM | [2] 25.1 µM | [4] 25.1 µM

Cc1cc2c(C(C)C)c(O)c(O)c(C=O)c2c(O)c1-c1c(C)cc2c(C(C)C)c(O)c(O)c(C=O)c2c1O
active: [1] 39.8 µM | [4] 39.8 µM
inactive: [2]

COc1cc2c(N3CCN(C(=O)Nc4ccc(OC(C)C)cc4)CC3)ncnc2cc1OCCCN1CCCCC1
active: [1] 11.2 µM | [2] 10 µM | [4] 10 µM

Cc1cc(OCCOCC[N+](C)(C)Cc2ccccc2)ccc1C(C)(C)CC(C)(C)C
active: [1] 8.91 µM | [2] 3.98 µM | [4] 3.98 µM

CCn1cc(C(=O)O)c(=O)c2ccc(C)nc21
inactive: [1] | [2] | [4]

CCC1(C2=NCCN2)Cc2ccccc2O1 (stereo not drawn)
not listed: [3]
inactive: all other assays above

Cc1ccc2c(c1)C1CN(C)CCC1N2 (stereo not drawn)
active: [1] 17.8 µM | [2] 10 µM | [4] 10 µM

CCCCCCC[N+](CC)(CC)CCCCc1ccc(Cl)cc1
inactive: [2]
active: [1] 39.8 µM | [4] 39.8 µM

Cc1cccc(C)c1NC(=O)CN1CCN(CCCC(c2ccc(F)cc2)c2ccc(F)cc2)CC1
active: [1] 3.16 µM | [2] 3.16 µM | [4] 3.16 µM

Clc1ccc(COC(Cn2ccnc2)c2ccc(Cl)cc2Cl)cc1 (stereo not drawn)
active: [1] 10 µM | [2] 3.55 µM | [4] 3.55 µM

CCCCCCCCCCCCCCCC[N+](C)(C)CC
active: [1] 25.1 µM | [2] 11.2 µM | [4] 11.2 µM

Fc1ccc(C(OCCN2CCN(CCCc3ccccc3)CC2)c2ccc(F)cc2)cc1
active: [1] 3.98 µM | [2] 2.82 µM | [4] 2.82 µM

O=C1NCN(c2ccccc2)C12CCN(CC1COc3ccccc3O1)CC2 (stereo not drawn)
not listed: [3]
inactive: all other assays above

C=CC(=O)Nc1cc2c(Nc3ccc(F)c(Cl)c3)ncnc2cc1OCCCN1CCOCC1
active: [1] 3.16 µM | [2] 2.82 µM | [4] 2.82 µM

COc1cc(Nc2c(C#N)cnc3cc(OCCCN4CCN(C)CC4)c(OC)cc23)c(Cl)cc1Cl
active: [1] 2.82 µM | [2] 1.41 µM | [4] 1.41 µM

CC(C)C[C@H](NC(=O)[C@H](CCc1ccccc1)NC(=O)CN1CCOCC1)C(=O)N[C@@H](Cc1ccccc1)C(=O)N[C@@H](CC(C)C)C(=O)[C@@]1(C)CO1
active: [1] 0.316 µM | [2] 0.708 µM | [4] 0.708 µM

O=c1[nH]c2ccccc2n1CCCN1CCC(n2c(=O)[nH]c3cc(Cl)ccc32)CC1
active: [1] 39.8 µM | [2] 25.1 µM | [4] 25.1 µM

O=c1oc2ccccc2c(O)c1C(CC(O)c1ccc(-c2ccc(Br)cc2)cc1)c1ccccc1 (stereo not drawn)
not listed: [3]
inactive: all other assays above

Cc1ccc(-n2nc(C(C)(C)C)cc2NC(=O)Nc2ccc(OCCN3CCOCC3)c3ccccc23)cc1
active: [1] 25.1 µM | [2] 20 µM | [4] 20 µM

NC(=Nc1ccccc1)Nc1ccccc1
active: [1] 3.16 µM | [4] 31.6 µM
inactive: [2] | [4]

COC(=O)Nc1nc2ccc(C(=O)C3CC3)cc2[nH]1
active: [1] 8.91 µM | [2] 7.94 µM | [4] 7.94 µM
